Mtb BioA inh: inhibitors of Mycobacterium tuberculosis BioA enzyme; purified M. tuberculosis BioA enzyme, plate reader; inhibition, % at 9.99 µM; 360,000 tested, 0.096% active; in the data active = inhibition above about 40%
Rv3671c protease: inhibits the M. tuberculosis serine protease Rv3671c | inhibition, % at 5.96 µM | AID 2606 | 320,000 tested, 0.048% active; in the data active = inhibition above about 38%;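 also: extracellular domain of Rv3671c used as enzyme; 0% = enzyme with DMSO and 100% = no enzyme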
FadD28 binding: M. tuberculosis FadD28 bisubstrate binding inhibition. FadD28 bisubstrate probe binding, fluorescence polarization. inhibition, % at 12.5 µM. 360,000 tested, 0.22% active. AID 588549; in the data active = inhibition above about 8.5%, passing the limit was not always enough
FBA Mtb inh: inhibitors of M. tuberculosis fructose-bisphosphate aldolase | purified M. tuberculosis FBA, fluorescence read-out | inhibition, % at 1 µM | AID 588726 | 360,000 tested, 2.3% active;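 also: 0% = vehicle and 100% = reference inhibitor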
Target sequence (P9WQA3 whole entry, looked up): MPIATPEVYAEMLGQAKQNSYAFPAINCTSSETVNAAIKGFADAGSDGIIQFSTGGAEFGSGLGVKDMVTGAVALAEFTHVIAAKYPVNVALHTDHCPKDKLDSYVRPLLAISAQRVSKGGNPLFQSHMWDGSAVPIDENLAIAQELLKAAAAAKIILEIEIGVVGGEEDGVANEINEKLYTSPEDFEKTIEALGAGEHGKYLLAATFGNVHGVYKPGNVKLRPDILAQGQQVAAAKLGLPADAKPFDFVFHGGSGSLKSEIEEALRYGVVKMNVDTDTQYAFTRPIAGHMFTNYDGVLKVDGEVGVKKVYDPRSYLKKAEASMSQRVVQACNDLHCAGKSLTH
GDH-TPI counter-1: GDH-TPI coupled enzyme inhibition counter-screen; GDH-TPI coupled enzyme counterscreen, NADH absorbance; inhibition, % at 4.8 µM; 360,000 tested, 1.2% active; in the data active = inhibition above about 30%;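 also: 0% = DMSO wells and 100% = wells lacking the enzyme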
Mtb FBA confirm: Mtb FBA inhibition, confirmed; shares compounds with FBA Mtb inh; purified M. tuberculosis FBA, fluorescence read-out; inhibition, % at 1 µM; 5,600 tested, 78% active;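 also: 0% = vehicle wells and 100% = reference inhibitor wells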
GDH-TPI counter-2: inhibits GDH-TPI coupling enzymes, flagging Mtb FBA hits; shares compounds with FBA Mtb inh; GDH-TPI coupled enzyme counterscreen, fluorescence; inhibition, % at 1 µM; 5,600 tested, 81% active; AID 652141; in the data active = inhibition above about 10%
GDH-TPI dose: counter-screen for M. tuberculosis FBA inhibitors: GDH-TPI dose response. shares compounds with FBA Mtb inh. GDH-TPI coupled enzyme assay, fluorescence, artifact counterscreen. IC50, µM. 170 tested, 79% active. AID 652145; call rule not given here
* = called active by the depositor; . = no result shown; + = active, no number. Hits are enriched below; roughly 3% of the tested compounds scored in any of these assays. Rule as the data show it, unless noted: active = inhibition above about 27%; inactive = the rest.

SMILES	Mtb BioA inh	Rv3671c protease	FadD28 binding	FBA Mtb inh	GDH-TPI counter-1	Mtb FBA confirm	GDH-TPI counter-2	others
Cc1ccc(C=Nc2ccccc2C(=O)Nc2ccccc2)cc1	.	-5	1	39*	7	136*	103*
S=C(Nc1cccc2ccccc12)Nc1cccc2ccccc12	-1	.	-4	88*	7	96*	73*
COc1ccc(-c2cn3cccc(C)c3n2)cc1F	.	-6	-3	31*	-2	-4	-7
COc1ccc(CC(=O)Nc2cccc(-c3cn4ccccc4n3)c2)cc1	.	-16	-6	31*	6	123*	86*
COc1ccc(NC(=O)Nc2ccc3c(c2)C(=O)N([C@H](C)CO)C[C@H](C)[C@@H](CN(C)C(=O)Nc2ccccc2)OCCCC[C@@H](C)O3)cc1	-5	.	.	.	.	.	.
O=S(=O)(c1cccs1)N1CN(Cc2ccccc2)c2nc3ccccc3nc21	.	-7	1	32*	36*	40*	27*
COc1ccc(/C(C)=N/NC(=O)c2ccc(NS(=O)(=O)c3cccs3)cc2)cc1	-2	-4	1	7	15	.	.
O=C1N=C(N2CCN(c3ccccc3)CC2)S/C1=C/c1cccs1	.	0	-3	34*	26	6	-8
CC(C)(C)C(=O)Nc1ccc2oc(-c3cc(F)c(F)cc3Cl)nc2c1	1	14	1	53*	19	70*	47*
CN1CCN(NC(=O)c2cc(-c3ccccn3)nc3ccccc23)CC1	.	7	-1	2	7	.	.
COc1ccc(S(=O)(=O)NCCc2cn3nc(C)c(C)nc3n2)cc1C	-1	-4	-1	22	10	.	.
CCCCCc1nnc(NC(=O)NS(=O)(=O)c2ccc(C)cc2)s1	-1	4	0	41*	2	151*	121*
COc1ccc(-c2ccc(C(=O)NCc3ccco3)c3occc23)c(C)c1	1	.	-4	28*	-3	56*	50*
CCC(=O)Nc1nnc(Cc2ccccc2)s1	-2	2	-4	0	-9	.	.
C[C@@H]1CN([C@@H](C)CO)C(=O)c2cc(NS(=O)(=O)c3ccccc3)ccc2O[C@@H](C)CCCCO[C@@H]1CN(C)S(=O)(=O)c1ccccc1	-4	.	.	.	.	.	.
COc1ccc2c(CN3CCCCC3)cc(=O)oc2c1	1	.	-8	44*	.	0	0
COC(=O)C1(C)Nc2ccccc2C(=O)N1c1ccccc1C (stereo unspecified)	-2	2	-2	52*	16	102*	71*
N#Cc1c(NC(=O)c2ccc(Br)o2)n(-c2ccccc2)c2nc3ccccc3nc12	0	-178	0	48*	12	34*	25*
CCN(CC)CCCNC(=O)c1oc2ccc3c(c2c1C)C(O)CC(C)(C)O3 (stereo unspecified)	-1	.	.	44*	14	55*	43*
COc1cc(CCC(=O)Nc2cccc(C(F)(F)F)c2)cc(OC)c1OC	.	-4	-2	-1	11	.	.
CO[C@H]1CN(C)C(=O)c2cc(NC(=O)Nc3c(C)noc3C)ccc2OC[C@@H](C)N(C)C[C@@H]1C	-3	.	.	.	.	.	.
CCn1c(/C=C/c2ccccc2)nc2ccccc2c1=O	4	-4	-1	-1	25	.	.
COCCCNC(=O)CCc1c(C)nc2c(c(C)nn2-c2ccccc2)c1C	-3	.	1	41*	4	52*	44*
Cc1c(C(=O)NC2CCCCC2)oc2ccc(F)cc12	-1	-11	-2	3	7	.	.
Cc1noc(C)c1S(=O)(=O)Nc1ccc2c(c1)C(=O)N([C@H](C)CO)C[C@@H](C)[C@H](CN(C)C)OCCCC[C@@H](C)O2	1	.	.	.	.	.	.
SMILES	Mtb BioA inh	Rv3671c protease	FadD28 binding	FBA Mtb inh	GDH-TPI counter-1	Mtb FBA confirm	GDH-TPI counter-2	others
O=C(O)c1ccc(C2Nc3ccccc3C(=O)N2Cc2ccccc2)cc1 (stereo unspecified)	1	3	-2	76*	0	9	5
C[C@@H]1CN([C@H](C)CO)C(=O)CCCn2nncc2CO[C@H]1CN(C)C(=O)Nc1ccccc1F	-2	.	.	.	.	.	.
CCOC(=O)c1nn(-c2ccc(F)cc2)cc1O	.	2	-3	4	4	.	.
COc1ccc(-n2nc3ccc(NS(C)(=O)=O)cc3n2)cc1Cl	.	1	0	92*	11	36*	22*
COc1cccc2[nH]c(C(=O)NN)c(N)c12	.	-2	-4	6	14	.	.
CC(C)NC(=O)N(C)C[C@@H]1Oc2ccc(NC(=O)Cc3ccccc3)cc2CC(=O)N([C@@H](C)CO)C[C@@H]1C	-2	.	.	.	.	.	.
CC(=O)N1[C@@H]2CN(C(=O)c3ccccc3)c3ccccc3[C@@H]2[C@@H]1CO	7	.	.	.	.	.	.
O=C(Nc1ccncc1)c1cc(S(=O)(=O)N2CCOCC2)ccc1Cl	-1	1	-1	97*	1	+	+
C[C@@H]1CN([C@H](C)CO)C(=O)c2cc(NS(=O)(=O)c3cn(C)cn3)ccc2O[C@@H](C)CCCCO[C@H]1CN(C)S(=O)(=O)c1ccc(Cl)cc1	-1	.	.	.	.	.	.
COC(=O)c1ccc(O)cc1	1	.	-1	0	0	.	.
COc1ccc(C2Nc3ccccc3C(=O)N2C2CCCCC2)cc1 (stereo unspecified)	.	-1	0	85*	1	1	0
COc1ccc(Nc2oc(-c3cccs3)nc2C#N)cc1	.	-5	-1	10	16	.	.
Cc1c(OCC(=O)Nc2cccnc2)ccc2c3c(c(=O)oc12)CCC3	5	3	-3	6	6	.	.
C[C@H]1CN([C@@H](C)CO)C(=O)c2cccc(NC(=O)c3ccc(-c4nccs4)cc3)c2O[C@H]1CN(C)C(=O)Nc1ccc(F)cc1	4	.	.	.	.	.	.
Cc1ccc(S(=O)(=O)CCc2ccccn2)cc1	0	5	-1	5	-1	.	.
Nc1nonc1-n1nnc(C(=O)N/N=C/c2ccc(OCc3ccccc3)cc2)c1COc1ccc(F)cc1	-1	0	0	7	-7	.	.
Cc1cccn2c(=O)c(C=Nc3ccc(Cl)cc3)c(NCCO)nc12	-1	4	-2	31*	7	66*	45*
Cc1nn2c3ccccc3n(CCN3CCCCC3)c2nc1=O	-2	5	-2	32*	7	154*	102*
